Laboratory results reported in PubChem BioAssay AID1159580 (chemical genetic matrix, 2015).
In all, about 5,500 compounds went through this assay and about 2,000 (36%) were called active. Inconclusive results (about 18%) are left out. The list shows a part of the results. A number with no mark means an inactive call. Rule as the data show it: active = normalized growth mostly below about 0.91 (no sharp cut-off); inconclusive = no clear call, values can overlap the other calls; inactive = mostly above about 0.92.

Experiment: chemical genetic growth profiling, strain panel (AID 1159580);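 also: tested at 20 µM; growth read once vehicle control cultures reached saturation at 30 °C; 1 = growth at the plate median or of vehicle wells; lower values mean less growth of the strain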
Settings: growth OD
[1] = S. cerevisiae deletion strains, locus YAL013W, strain DEP1, hits give low values
[2] = S. cerevisiae deletion strains, locus YGR078C, strain PAC10, hits give low values
[3] = S. cerevisiae deletion strains, locus YGR229C, strain SMI1, hits give low values
[4] = S. cerevisiae deletion strains, locus YJR075W, strain HOC1, hits give low values
[5] = S. cerevisiae deletion strains, locus YNL153C, strain GIM3, hits give low values
[6] = S. cerevisiae deletion strains, locus YNL322C, strain KRE1, hits give low values
[7] = S. cerevisiae deletion strains, locus YAL040C, strain CLN3, hits give low values
[8] = S. cerevisiae deletion strains, locus YCL061C, strain MRC1 (second series), hits give low values
[9] = S. cerevisiae deletion strains, locus YER002W, strain NOP16, hits give low values
[10] = S. cerevisiae deletion strains, locus YNL175C, strain NOP13, hits give low values
[11] = S. cerevisiae deletion strains, locus YNL197C, strain WHI3, hits give low values
[12] = S. cerevisiae deletion strains, locus YNL224C, strain SQS1, hits give low values
[13] = S. cerevisiae deletion strains, locus YOR083W, strain WHI5 (second series), hits give low values

Question: What does the source list for `COP(=O)(NC(C)=O)SC` (centres undefined)?
Answer: normalized growth [1]: 1.01; normalized growth (S. cerevisiae deletion strains, locus YBR021W, strain FUR4, hits give low values): 1; normalized growth (S. cerevisiae deletion strains, locus YBR229C, strain ROT2, hits give low values): 1.01; normalized growth (S. cerevisiae deletion strains, locus YCL029C, strain bik1, hits give low values): 1; normalized growth (S. cerevisiae deletion strains, locus YDL035C, strain GPR1, hits give low values): 1.01; normalized growth (S. cerevisiae deletion strains, locus YDL074C, strain BRE1, hits give low values): 1.04; normalized growth (S. cerevisiae deletion strains, locus YDL101C, strain DUN1, hits give low values): 1.01; normalized growth (S. cerevisiae deletion strains, locus YDL134C, strain PPH21, hits give low values): 1.01; normalized growth (S. cerevisiae deletion strains, locus YDL185W, strain tfp1, hits give low values): 1; normalized growth (S. cerevisiae deletion strains, locus YDL192W, strain arf1, hits give low values): 0.996; normalized growth (S. cerevisiae deletion strains, locus YDR101C, strain arx1, hits give low values): 1; normalized growth (S. cerevisiae deletion strains, locus YDR150W, strain NUM1, hits give low values): 0.997; normalized growth (S. cerevisiae deletion strains, locus YDR162C, strain NBP2, hits give low values): 1.04; normalized growth (S. cerevisiae deletion strains, locus YDR318W, strain mcm21, hits give low values): 0.996; normalized growth (S. cerevisiae deletion strains, locus YDR388W, hits give low values): 0.983; normalized growth (S. cerevisiae deletion strains, locus YDR502C, strain sam2, hits give low values): 0.996; normalized growth (S. cerevisiae deletion strains, locus YEL061C, strain CIN8, hits give low values): 1; normalized growth (S. cerevisiae deletion strains, locus YER110C, hits give low values): 0.994; normalized growth (S. cerevisiae deletion strains, locus YER155C, strain BEM2, hits give low values): 1.01; normalized growth (S. cerevisiae deletion strains, locus YER167W, strain BCK2, hits give low values): 0.989; normalized growth (S. cerevisiae deletion strains, locus YGL078C, strain dbp3, hits give low values): 0.994; normalized growth (S. cerevisiae deletion strains, locus YGL086W, strain mad1, hits give low values): 0.994; normalized growth (S. cerevisiae deletion strains, locus YGL248W, strain PDE1, hits give low values): 1; normalized growth [2]: 1.04; normalized growth (S. cerevisiae deletion strains, locus YGR135W, strain pre9, hits give low values): 1; normalized growth [3]: 1.04; normalized growth (S. cerevisiae deletion strains, locus YGR252W, strain gcn5, hits give low values): 0.976; normalized growth (S. cerevisiae deletion strains, locus YHR030C, strain SLT2, hits give low values): 1.01; normalized growth (S. cerevisiae deletion strains, locus YHR079C, strain IRE1 (second series), hits give low values): 0.998; normalized growth (S. cerevisiae deletion strains, locus YHR094C, strain hxt1, hits give low values): 0.991; normalized growth (S. cerevisiae deletion strains, locus YHR129C, strain ARP1, hits give low values): 1.01; normalized growth (S. cerevisiae deletion strains, locus YHR200W, strain rpn10, hits give low values): 1; normalized growth (S. cerevisiae deletion strains, locus YIL066C, strain RNR3, hits give low values): 1.04; normalized growth (S. cerevisiae deletion strains, locus YIL073C, strain SPO22, hits give low values): 1.03; normalized growth (S. cerevisiae deletion strains, locus YIL125W, strain kgd1, hits give low values): 0.997; normalized growth (S. cerevisiae deletion strains, locus YIR030C, strain dcg1, hits give low values): 1; normalized growth (S. cerevisiae deletion strains, locus YJL095W, strain BCK1, hits give low values): 1.01; normalized growth (S. cerevisiae deletion strains, locus YJL134W, strain LCB3, hits give low values): 1; normalized growth (S. cerevisiae deletion strains, locus YJL168C, strain set2, hits give low values): 0.989; normalized growth (S. cerevisiae deletion strains, locus YJL187C, strain SWE1 (second series), hits give low values): 1.01; normalized growth (S. cerevisiae deletion strains, locus YJR043C, strain POL32, hits give low values): 1.02; normalized growth [4]: 1.03; normalized growth (S. cerevisiae deletion strains, locus YKL009W, strain mrt4, hits give low values): 1.01; normalized growth (S. cerevisiae deletion strains, locus YKL068W, hits give low values): 1.01; normalized growth (S. cerevisiae deletion strains, locus YKL085W, strain MDH1 (second series), hits give low values): 0.997; normalized growth (S. cerevisiae deletion strains, locus YKL085W, strain MDH1, hits give low values): 0.997; normalized growth (S. cerevisiae deletion strains, locus YKL190W, strain CNB1, hits give low values): 1.03; normalized growth (S. cerevisiae deletion strains, locus YKR001C, strain vps1, hits give low values): 0.996; normalized growth (S. cerevisiae deletion strains, locus YLR039C, strain RIC1, hits give low values): 1.05; normalized growth (S. cerevisiae deletion strains, locus YLR058C, strain SHM2, hits give low values): 1.01; normalized growth (S. cerevisiae deletion strains, locus YLR102C, strain apc9, hits give low values): 0.994; normalized growth (S. cerevisiae deletion strains, locus YLR262C, strain YPT6, hits give low values): 1.02; normalized growth (S. cerevisiae deletion strains, locus YLR268W, strain sec22, hits give low values): 0.999; normalized growth (S. cerevisiae deletion strains, locus YLR330W, strain CHS5, hits give low values): 1.01; normalized growth (S. cerevisiae deletion strains, locus YLR342W, strain FKS1 (second series), hits give low values): 1.01; normalized growth (S. cerevisiae deletion strains, locus YLR371W, strain rom2, hits give low values): 1; normalized growth (S. cerevisiae deletion strains, locus YLR418C, strain cdc73, hits give low values): 0.998; normalized growth (S. cerevisiae deletion strains, locus YML016C, strain PPZ1, hits give low values): 1.01; normalized growth (S. cerevisiae deletion strains, locus YML032C, strain rad52, hits give low values): 0.999; normalized growth (S. cerevisiae deletion strains, locus YML124C, strain tub3, hits give low values): 0.997; normalized growth (S. cerevisiae deletion strains, locus YMR078C, strain ctf18, hits give low values): 0.995; normalized growth (S. cerevisiae deletion strains, locus YMR223W, strain ubp8, hits give low values): 1; normalized growth (S. cerevisiae deletion strains, locus YMR263W, strain SAP30, hits give low values): 1.04; normalized growth (S. cerevisiae deletion strains, locus YMR307W, strain GAS1, hits give low values): 1.05; normalized growth (S. cerevisiae deletion strains, locus YNL067W, strain RPL9B, hits give low values): 1.03; normalized growth (S. cerevisiae deletion strains, locus YNL128W, strain TEP1, hits give low values): 1.01; normalized growth [5]: 1.02; normalized growth (S. cerevisiae deletion strains, locus YNL233W, strain BNI4, hits give low values): 1.01; normalized growth (S. cerevisiae deletion strains, locus YNL250W, strain rad50, hits give low values): 0.986; normalized growth (S. cerevisiae deletion strains, locus YNL271C, strain bni1, hits give low values): 0.993; normalized growth (S. cerevisiae deletion strains, locus YNL298W, strain CLA4, hits give low values): 0.995; normalized growth (S. cerevisiae deletion strains, locus YNL307C, strain MCK1, hits give low values): 0.995; normalized growth [6]: 1.01; normalized growth (S. cerevisiae deletion strains, locus YNR052C, strain pop2, hits give low values): 0.998; normalized growth (S. cerevisiae deletion strains, locus YOL006C, strain TOP1, hits give low values): 1.05; normalized growth (S. cerevisiae deletion strains, locus YOL012C, strain htz1): 0.88; normalized growth (S. cerevisiae deletion strains, locus YOL147C, strain pex11, hits give low values): 0.988; normalized growth (S. cerevisiae deletion strains, locus YOR061W, strain CKA2, hits give low values): 1.01; normalized growth (S. cerevisiae deletion strains, locus YOR069W, strain VPS5, hits give low values): 1.01; normalized growth (S. cerevisiae deletion strains, locus YOR136W, strain idh2, hits give low values): 1; normalized growth (S. cerevisiae deletion strains, locus YOR144C, strain elg1, hits give low values): 0.995; normalized growth (S. cerevisiae deletion strains, locus YOR184W, strain ser1, hits give low values): 1.01; normalized growth (S. cerevisiae deletion strains, locus YOR316C, strain cot1, hits give low values): 0.999; normalized growth (S. cerevisiae deletion strains, locus YPL055C, strain LGE1, hits give low values): 1.09; normalized growth (S. cerevisiae deletion strains, locus YPL241C, strain CIN2, hits give low values): 1.01; normalized growth (S. cerevisiae deletion strains, locus YPR119W, strain clb2, hits give low values): 0.993; normalized growth (S. cerevisiae deletion strains, locus YPR141C, strain kar3, hits give low values): 0.994; normalized growth (S. cerevisiae deletion strains, locus YPR163C, strain tif3, hits give low values): 0.998; normalized growth (S. cerevisiae deletion strains, locus YPR167C, strain met16, hits give low values): 0.997; normalized growth (S. cerevisiae deletion strains, strain wtn01, hits give low values): 0.993; normalized growth (S. cerevisiae strains, strain wild type, hits give low values): 1.01

Question: For `Oc1ccccc1O`, which normalized growth [1] is on record?
Answer: 0.966

Question: And the normalized growth [7]?
Answer: 0.983

Question: What about the normalized growth [8] of the same molecule?
Answer: 0.971

Question: What about the normalized growth [9] of the same molecule?
Answer: 1

Question: What about the normalized growth [3] of the same molecule?
Answer: 0.904

Question: And the normalized growth [5]?
Answer: 1.03

Question: And the normalized growth [10]?
Answer: 1.02

Question: What about the normalized growth [11] of the same molecule?
Answer: 1.02

Question: What about the normalized growth [12] of the same molecule?
Answer: 0.999

Question: And the normalized growth [13]?
Answer: 1.03

Question: Which results are given for `c1cnc2c(c1)ccc1cccnc12`?
Answer: normalized growth [1]: 0.0762 (active); normalized growth [7]: 1.07; normalized growth [8]: 0.0542 (active); normalized growth (S. cerevisiae deletion strains, locus YDR363W, strain ESC2, hits give low values): 0.0973 (active); normalized growth [9]: 0.0834 (active); normalized growth [2]: 0.109 (active); normalized growth [4]: 0.0769 (active); normalized growth [5]: 0.103 (active); normalized growth [10]: 0.0953 (active); normalized growth [11]: 0.0905 (active); normalized growth [12]: 0.123 (active); normalized growth [6]: 0.0666 (active); normalized growth [13]: 0.0868 (active)
